Screening results (PubChem BioAssay)
Shown are actives, neighbours in structure and some others; about 4.6% of the full set was active somewhere.
Lassa entry inh: inhibitors of Lassa virus binding or cell entry; 300,000 compounds, 1.2% hits; Potency, µM (doses to about 37.9 µM), actives largely listed as inhibitors; Lassa virus pseudotype entry inhibition, cell reporter; AID 540256; calls by dose curve; tested in HEK293 cells; further: nearly all actives have a fitted effect of over 50% in size
HCV inhibitor: inhibitors of hepatitis C virus infection. Huh7.5.1 HCVcc-Cre infection, luciferase reporter, 44 h. 340,000 compounds, 3.4% hits. Potency, µM (series often up to 41.8 µM), usual class: inhibitors. AID 651820; active means well fitted inhibition curve with a large enough effect; inconclusive means small, poorly fitted or top-dose-only effect, or another doubt; inactive means no such curve, though single readings can be large or run the other way
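Whole-lifecycle infectious HCVcc-Cre system; cells 1,000/well, compound then virus (~0.5 moi) added 4 h after plating, 44 h culture. Luciferase read 15 sec following 15 min substrate incubation, room temp.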
MARV entry inh: inhibitors of Marburg virus binding or cell entry; Marburg virus pseudotyped entry inhibition, cell reporter; Potency, µM (doses to about 37.8 µM), most hits filed as inhibitors; 300,000 compounds, 1.8% hits; calls by dose curve; tested in HEK293 cells
Vaccinia Venus: inhibitors of vaccinia virus (Venus reporter); Potency, µM (doses to about 36.5 µM), actives largely listed as inhibitors; 330,000 compounds, 0.46% hits; Vaccinia virus Venus reporter expression, fluorescence; AID 720580; calls by dose curve; tested in A549 cells; further: nearly all actives have a fitted effect of over 30% in size
Vaccinia mCherry: vaccinia inhibition (mCherry reporter) | Potency, µM (highest dose often 36.5 µM), most hits filed as inhibitors | 310,000 compounds, 0.63% hits | Vaccinia virus mCherry reporter infection, fluorescence; calls by dose curve; tested in A549 cells; further: nearly all actives have a fitted effect of over 35% in size
Hits are given with their value; . = inactive; ? = inconclusive; / = no result given; [ ] = dose if it differs, or a comment.

SMILES	Lassa entry inh	HCV inhibitor	MARV entry inh	Vaccinia Venus	Vaccinia mCherry
COc1cc2nc(N3CCN(C(=O)OCc4ccccc4)C(C(=O)NC(C)(C)C)C3)nc(N)c2cc1OC (configuration not stated)	?	/	11µM	/	/
CCN1CCN(CCNC(=O)CCc2c(C)c3c(C)nn(-c4ccccc4)c3n(C)c2=O)CC1	?	16µM	?	?	.
CC(=O)c1nn(-c2ccc(OC(F)(F)F)cc2)nc1Nc1ccc(Cl)cc1	.	/	.	.	.
COc1ccc(/C=C2/SC(=S)N(CCC(=O)N3CCN(C)CC3)C2=O)cc1	?	?	?	.	.
CCN(CC(=O)Nc1ccc(NC(C)=O)cc1)C(=O)CSCC(=O)Nc1ccc(C)cc1	.	.	.	.	.
COc1ccc(CNCCC2(Cc3ccccc3)CC(C)N(C)CC2C)cc1OC (configuration not stated)	/	7.9µM	/	/	/
COc1ccc(CCNCc2ccc3c(c2)n(C)c(=O)n3C)cc1OC	.	/	.	.	.
O=C(NCCCN1CCCC1)c1cc2c(Cl)nc3ccccc3c2s1	?	18µM	10µM	?	.
COc1cc2nc(N3CCN(C(=O)C4COc5ccccc5O4)CC3)nc(N)c2cc1OC (configuration not stated)	?	?	12µM	.	.
CCc1ccc2c(CN3CCN(Cc4ccccc4)CC3)cc(=O)oc2c1	.	?	.	.	.
N=c1sccn1Cc1ccc(Cl)cc1Cl	.	?	?	.	.
COc1ccc(CN(CCC#N)CCC2(c3ccccc3)CC(C)N(C)CC2C)cc1OC (configuration not stated)	.	.	13µM	.[7.34 µM]	.[7.34 µM]
CC(NCC(O)COc1ccc2ccccc2c1)c1ccccc1 (configuration not stated)	.	6.3µM	?	.	?
Cc1ccc(N(CC(=O)NC2CCCC2)C(=O)c2ccc(C)s2)cc1	.	11µM	.	/	/
CCCCCCN1Cc2ccccc2C1	.	.	?	.	/
COc1ccc(CCN2C(=O)CC(Cc3ccccc3)C2=O)cc1OC (configuration not stated)	/	.	/	/	/
O=C(CCl)N=c1sccn1Cc1ccccc1Cl	?	0.56µM	?	.	.
CC(C)Oc1cccc(C(=O)C2CCCN(C(=O)c3cc(C(F)(F)F)[nH]n3)C2)c1 (configuration not stated)	13µM	?	.	.	.
COc1cc(C(=O)Nc2ccc(Cl)c(C(F)(F)F)c2)cc(OC)c1OC	.	14µM	.	?	?
Cc1cc(C)cc(N(CC(=O)NC2CCCCC2)C(=O)c2ccc(C)s2)c1	.	11µM	?	.	.
Fc1ccc(-n2nnnc2-c2cnc(-c3cccs3)nc2C(F)(F)F)cc1	?	10µM	?	/	/
CCc1ccc2c(CN3CCN(S(=O)(=O)c4ccccc4F)CC3)cc(=O)oc2c1	?	13µM	11µM	.	.
COc1ccc(Cc2nc(C(=O)Nc3ccccc3)cs2)cc1	?	?	?	.	.
CC1CCN(CCCNC(=O)c2cc3c(Cl)nc4ccccc4c3s2)CC1	/	13µM	/	/	/
CC(C)NC[C@H](O)COc1cccc2[nH]ccc12	.	?	?	.	.
SMILES	Lassa entry inh	HCV inhibitor	MARV entry inh	Vaccinia Venus	Vaccinia mCherry
Cc1ccc(Oc2nc(-c3ccccc3)ncc2S(=O)(=O)c2ccc(C)cc2)cc1	?	5.6µM	.	.	/
CC(C)NC[C@@H](O)COc1cccc2ccccc12	/	.	18µM	.	.
Cc1ccc(NC(=O)CCS(=O)(=O)c2ccc3c(c2)oc(=O)n3C)c(Br)c1	.	/	/	.	.
CCOc1ccc(-n2ccn3c(CC(C)CC(=O)O)nnc3c2=O)cc1 (configuration not stated)	.	/	?	.	.
O=C(CN1C(=O)NC2(CCCCCCC2)C1=O)Nc1ccc(Br)cc1	/	32µM	/	/	/
COc1cccc(CNC(=O)CCCN2C(=O)CSc3c2c(C)nn3-c2ccccc2)c1	.	/	/	.	.
CC1CCC(C(C)C)C(OCC(O)CNC(C)(C)C)C1 (configuration not stated)	/	.	/	.	.
O=C(CN1C(=O)NC2(CCCCC2)C1=O)Nc1ccc(F)cc1	.	.	.	.	.
COc1ccc(N2CCN(C(=O)CCn3c(=O)[nH]c4cc(OC)c(OC)cc4c3=O)CC2)cc1	?	/	?	.	.
O=C(NNC(=S)NC1CCCCC1)c1ccc(Cl)s1	.	.	.	.	.
CCOC(=O)c1c(C)nc2c(C)cccn12	.	.	.	.	.
CCOC(=O)c1ccc(CN(Cc2ccc(F)cc2)S(=O)(=O)c2ccc(F)c(C(=O)Nc3c(C)cccc3C)c2)cc1	.	/	/	.	.
CCc1ccc(OCc2nc(-c3ccc(OC)cc3)no2)c(Br)c1	.	/	/	.	.
CC1CC(O)(Cc2ccccc2)C(C)CN1C (configuration not stated)	.	.	.	.	/
CC(=O)Nc1ccc(-c2ccc(NC(C)=O)cc2)cc1	.	.	?	.	.
C=CC[n+]1c(-c2ccc(C)cc2)csc1Nc1ccc(NC(C)=O)cc1	2.3µM	.	6.5µM	/	/
COc1ccc(CNC(=O)COc2cc3c(c4oc(=O)cc(C)c24)CCC(C)(C)O3)cc1	/	7.1µM	/	.	.
COc1cc(/C=C2/SC(=S)N(CCC(=O)N3CCN(C)CC3)C2=O)cc(OC)c1OC	/	/	/	?	10µM
COCCn1c(N)c(C(=O)NCc2cccs2)c2nc3ccccc3nc21	.	?	?	/	/
CC(C)Cn1c(N)c(C(=O)NCC2CCCO2)c2nc3ccccc3nc21 (configuration not stated)	.	?	?	10µM	10µM
C1CCCCCC(NCCN2CCNCC2)CCCCC1	?	1.3µM	?	.	.
COc1ccccc1CNC(=O)COc1cc2c(c3oc(=O)cc(C)c13)CCC(C)(C)O2	/	3.5µM	/	.	.
CC(=O)N1CCN(CC(=O)Nc2ccc(C)c(S(=O)(=O)N(C)C)c2)CC1	.	.	?	.	.
CCN(CC)S(=O)(=O)c1nnc(NC(=O)COc2ccccc2F)s1	.	/	/	.	.
Cc1cccc(C(=O)NC(=S)NCc2ccccc2)c1	18µM	.	.	.	.
SMILES	Lassa entry inh	HCV inhibitor	MARV entry inh	Vaccinia Venus	Vaccinia mCherry
O=C(c1ccco1)N1CCN(S(=O)(=O)c2ccc(Br)cc2)CC1	/	.	/	/	/
Cc1noc2ncnc(NCCc3ccccc3)c12	.	/	/	?	.
CC(C)OCCCNC(=O)c1c(N)n(Cc2cccs2)c2nc3ccccc3nc12	?	10µM	?	28µM	/
CCOC(=O)N1CCN(C(=O)CSCC(=O)Nc2nc(-c3ccc(Cl)s3)cs2)CC1	.	11µM	.	/	/
c1ccc2c(N3CCCCCC3)nc(CN3CCCCC3c3nccs3)nc2c1 (configuration not stated)	/	/	/	.	?
Cc1cccc(C)c1OCc1nc2ccccc2c(=O)n1/N=C/c1c[nH]c2ccccc12	2.5µM	?	?	?	?
Cc1cccc(NS(=O)(=O)c2ccc3[nH]c(=O)ccc3c2)c1C	.	/	/	.	.
COC(=O)C1=C(C)N(Cc2ccccc2)C(=NCCc2c[nH]c3ccccc23)NC1c1cccc(F)c1 (configuration not stated)	?	/	.	/	/
CC(=O)c1ccc(F)c(-c2cc(C)cc3c2OC(CNC(=O)C(C)n2nc(C)cc2C)C3)c1 (configuration not stated)	/	/	/	.	.
O=C(CCl)N=c1sccn1Cc1cccc2ccccc12	/	3.5µM	/	/	/
